Screens from PubChem.
BAZ2B block – inhibitors of human BAZ2B bromodomain; Q9UIF8; AlphaScreen BAZ2B-H3K14Ac peptide displacement; Potency, µM (highest dose often 114 µM), for the others: top-dose activity change, negative = inhibition, most hits filed as inhibitors; 4.4% of 360,000 active; also: potency is read from the fitted curve at half-maximal effect; % is scaled to controls: 0 for no effect and ±100 for the full control effect; nearly all actives have a fitted effect of over 60% in size
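BAZ2B (50 nM) with biotin-H3(5-23)K14Ac peptide (50 nM) in PBS pH 7.4, 0.01% Tween-20, preformed 30 min, then compound 30 min at room temperature; top concentration 110uM. AlphaScreen streptavidin donor/nickel chelate acceptor beads (10 ug/mL final), 20 min dark, signal read.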
TDP1 block – TDP1 (human) enzyme inhibition. 0.28% of 350,000 active. Q9NUW8. recombinant TDP1, AlphaScreen DNA substrate cleavage. Potency, µM (top dose mostly 130 µM), for inactives: at the top dose activity change, negative = inhibition, most hits filed as inhibitors. AID 485290; also: potency is read from the fitted curve at half-maximal effect; % is scaled to controls: 0 for no effect and ±100 for the full control effect; nearly all actives have a fitted effect of over 40% in size
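Signal: AlphaScreen proximity between streptavidin donor and anti-FITC acceptor beads on intact substrate. Reaction: Tdp1 1 nM, substrate 15 nM final, 5 min RT after 15 min compound preincubation.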
CtBP-E1A inh – inhibitors of CtBP/E1A interaction; AlphaScreen GST-E1A/His-CtBP binding, 1536-well; active compounds read low; activity change, % (no concentration beside the values); 0.49% of 340,000 active; in the data active = activity change below about -65%; inconclusive = mostly about -30% to -63%; also: % is scaled to controls: 0 for no effect and ±100 for the full control effect
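Protein mix (5X: 125 nM each GST-E1A, His-CtBP) was incubated with pinned compound 2 h at 37 deg C in dark, in 50 mM Tris pH 8.0 buffer with 300 mM NaCl. Glutathione donor and nickel acceptor beads followed; AlphaScreen signal read after 1 h.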
HP1b chromo inh – HP1-beta chromodomain-methylated histone interaction inhibition. P83916. AlphaScreen HP1-beta / biotin-H3K9me3 peptide binding. Potency, µM (series often up to 114 µM), for the others: at the top dose activity change, negative = inhibition, actives largely listed as inhibitors. 0.56% of 390,000 active. AID 540317; also: potency is read from the fitted curve at half-maximal effect; nearly all actives have a fitted effect of over 70% in size
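Compound inhibition of the preformed complex between 50 nM HP1-beta and 50 nM biotinylated H3K9me3 peptide was read by AlphaScreen. Buffer was PBS pH 7.4 with 0.01% Tween-20. Incubations ran 30 min at room temperature, with 10 ug/mL donor/acceptor beads.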
Six1-Eya2 blk – Six1/Eya2 interaction inhibition; activity change, % (no concentration beside the values); AID 651725; 0.56% of 360,000 active; AlphaScreen GST-Six1/His-Eya2 binding, biochemical; active compounds read low; Q15475+O00167; in the data active = activity change below about -65%; inconclusive = mostly about -30% to -63%; also: % is scaled to controls: 0 for no effect and ±100 for the full control effect
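Homogeneous AlphaScreen proximity assay pairing GST-Six1 with His-tagged Eya2 (added as 5X mix: 250 nM and 500 nM) in 50 mM Tris pH 8.0, 300 mM NaCl, 1 mM TCEP. Glutathione donor and nickel acceptor beads; 1 h, 37 °C, dark.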
JMJD2A Tudor – inhibitors of human JMJD2A Tudor domain. O75164. AlphaScreen JMJD2A-Tudor / H3K4me3 peptide binding. Potency, µM (doses to about 114 µM), without a hit: at the top dose activity change, negative = inhibition, most hits filed as inhibitors. 4.4% of 390,000 active. AID 504339; also: potency is read from the fitted curve at half-maximal effect; % is scaled to controls: 0 for no effect and ±100 for the full control effect; nearly all actives have a fitted effect of over 50% in size
* = called active by the depositor; ? = inconclusive; . = not tested or not shown; [ ] = another dose, or the depositor's remark. In the library only some 5.3% were active in any assay of this set; here they are far more common. Unless noted, calls follow the shape of the dose curve; as a rule, active = well fitted inhibition curve with a large enough effect; inconclusive = small, poorly fitted or top-dose-only effect; inactive = no such curve, though single readings can be large or run the other way.

SMILES | BAZ2B block | TDP1 block | CtBP-E1A inh | HP1b chromo inh | Six1-Eya2 blk | JMJD2A Tudor
Cc1ccc(NC(=O)CSc2nnc(-c3ccc([N+](=O)[O-])cc3)o2)c(C)c1 | ? | 6% | . | 50% | . | -12%
CCOc1ccc(CCNC(=O)c2ccc(-n3c(C)cc4c3CCC(C)C4)cc2)cc1OCC (stereo not drawn) | -11% | 5% | . | 21% | . | -18%
O=C(Cc1ccc(Cl)cc1)Nc1ncc([N+](=O)[O-])s1 | -12% | 4% | 3 | -5% | 1 | -31%
COc1ccc(NC(=O)CN(Cc2ccccc2)S(=O)(=O)c2ccc(C)cc2)cc1Cl | 1% | 0%[12.3 µM] | . | 19% | . | -8%
Cc1ccc(O)c(C(=O)C=Cc2ccccc2)c1 | . | . | -22 | ? | 17 | 40µM*
O=C(Cc1ccccc1)N/N=C/c1ccccn1 | . | . | -1 | 22% | -5 | -17%
CCOC(=O)c1ccc(NC(=O)c2c(C)oc3nc(C)nc(N4CCCC4)c23)cc1 | 8%[57.1 µM] | -1% | . | 27% | . | -2%
COc1ccccc1CNCC(=O)N1CC(=O)Nc2ccccc21 | 50µM* | . | . | -8% | 2 | 20µM*
C=C1CC2C3C=C(C)C4=CC(=O)CCC4(C)C3CCC2(C)[C@@]1(OC(C)=O)C(C)=O (stereo partly drawn) | . | 0% | . | . | . | .
CCOc1ccc(N=C(NN)c2ccc3ccccc3n2)cc1 | 40µM* | 5% | -23 | -1%[57 µM] | 13 | 50µM*
CCOC(=O)C1CCN(S(=O)(=O)c2ccc(Cl)cc2)CC1 | -4% | . | -5 | 11% | 10 | 1%
COC(=O)/C=c1\sc2ncnn2c1=O | 11% | . | 20 | ? | 14 | 20µM*
CN(C)c1ccc2nc3ccc(=O)cc-3sc2c1 | . | . | 0 | . | ? | .
Cn1c(=O)n(Cc2ccccc2Cl)c(=O)c2c1[nH]c(=S)n2C | ? | . | 4 | ? | 8 | 13µM*
Brc1ccc2nc(-c3c[nH]c4ccccc34)cn2c1 | 45µM* | 9% | -24 | ? | -17 | ?
Cc1cc(C(=O)Nc2ccncc2)ccc1[N+](=O)[O-] | -10% | . | 11 | 24% | 0 | 9%
Cc1cc(C(=O)N/N=C/c2ccc(O)c(O)c2O)c(C)n1-c1ccccc1 | 56µM* | 0% | ? | ? | ? | 56µM*
Cc1ccc2nc(NCCN)c3ncc(C)n3c2c1 | . | 6% | . | . | . | .
Cn1cc(Br)c(C(=O)Nc2sc3c(c2C(N)=O)CCC3)n1 | -8% | 2% | -79* | -12% | -71* | -8%
CCOC(=O)c1ccc(NC(=O)Cn2cnc3sc(C(=O)OCC)c(C)c3c2=O)cc1 | 1% | -1% | . | 0% | . | -16%
COc1ccc(-c2cn3nc(SCC(=O)Nc4cccc(C)c4C)ccc3n2)cc1 | 4% | 3% | . | 30%[57 µM] | . | -7%
Cc1ccc(N(CC(=O)NCc2ccc(F)cc2)C(=O)CCC(=O)Nc2ccccn2)cc1C | 3% | 1% | -5 | 10% | 0 | 79µM*
Oc1c(N=NC(=S)Nc2ccccc2F)c2ccccc2n1Cc1cccc(Cl)c1 | 11µM* | 9% | ? | ? | ? | ?
Clc1ccc(OCCCn2ccnc2)c(Br)c1 | 32µM* | 6% | -1 | 16µM* | -2 | 5.6µM*
COc1ccccc1CN1CCN(C(=O)c2cccc3ccccc23)CC1 | . | . | -5 | ? | -6 | 20µM*
Cn1c(CNS(=O)(=O)c2ccc(Br)cc2)n[nH]c1=S | 5% | -8% | 8 | 12% | 2 | 7.9µM*
CC(=O)C1=C(C)NC(SCC(=O)c2ccccc2)=C(C#N)C1c1ccco1 (stereo not drawn) | 12% | 1% | . | . | . | .
CC(C)(C)NC(=O)c1cccc(NC(=O)c2ccco2)c1 | -4% | -2% | -1 | 10% | -13 | -9%
CC(C)(C)c1ccccc1OCCCCCn1ccnc1 | 18µM* | 0% | -11 | ? | -15 | 2.8µM*
O=C(/C=C/c1ccc2ccccc2n1)c1cc(Cl)ccc1O | 71µM* | . | -6 | -7% | -11 | ?
